Screening data (PubChem BioAssay)
Hits are enriched below; roughly 5.8% of the tested compounds scored in any of these assays.
TRPV1 agonist – activates the human vanilloid receptor TRPV1; activation, % at 8.33 µM; Q8NER1; hit rate 0.19% among 320,000; TRPV1-expressing cells, Fluo-8 calcium influx, agonist mode; in the data active = activation above about 80%; inconclusive = between about 30% and that limit; note: 0% is about no effect
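Fluo-8 calcium influx in TRPV1-expressing cells, kinetic read (ex 480/em 520 nm). Compound added and read 3 min for agonist activity, followed by capsaicin at EC20 final and 2 min further read for enhancement.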
TRPV1 PAM – potentiators of human vanilloid receptor 1 (TRPV1); Q8NER1; TRPV1-expressing cells, Fluo-8 calcium influx, capsaicin EC20 potentiation; potentiation, % at 8.33 µM; hit rate 0.02% among 320,000; AID 540277; in the data active = potentiation above about 80%; inconclusive = between about 30% and that limit; note: 0% is about no effect
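Fluo-8 calcium influx in TRPV1-expressing cells, kinetic read (ex 480/em 520 nm). Compound added and read 3 min for agonist activity, followed by capsaicin at EC20 final and 2 min further read for enhancement.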
VP16 counter – Gal4-VP16 reporter inhibition counter-screen | Drosophila S2 Gal4-VP16 UAS-luciferase, luminescence, 20 h | Potency, µM (doses to about 53.6 µM), for inactives: at the top dose activity, negative = inhibition, usual class: inhibitors | hit rate 3.5% among 310,000 | AID 2546;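 note: Gal4-VP16 expression switched on by copper sulfate through the metallothionein promoter; potency is the fitted concentration of half-maximal effect; % is set by controls: 0 for no effect and ±100 for the full control effect; nearly all actives have a fitted effect of over 50% in size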
RORg inh – ROR gamma (mouse) transcription inhibition; Potency, µM (series often up to 53.6 µM), inactives show at the top dose activity change, negative = inhibition, usual class: inhibitors; Drosophila S2 Gal4-RORgamma UAS-luciferase reporter, 20 h; P51450; AID 2551; hit rate 5.4% among 310,000; note: potency is the fitted concentration of half-maximal effect; % is set by controls: 0 for no effect and ±100 for the full control effect; nearly all actives have a fitted effect of over 60% in size
Target sequence (P51450 whole entry, looked up, the tested form may be a part): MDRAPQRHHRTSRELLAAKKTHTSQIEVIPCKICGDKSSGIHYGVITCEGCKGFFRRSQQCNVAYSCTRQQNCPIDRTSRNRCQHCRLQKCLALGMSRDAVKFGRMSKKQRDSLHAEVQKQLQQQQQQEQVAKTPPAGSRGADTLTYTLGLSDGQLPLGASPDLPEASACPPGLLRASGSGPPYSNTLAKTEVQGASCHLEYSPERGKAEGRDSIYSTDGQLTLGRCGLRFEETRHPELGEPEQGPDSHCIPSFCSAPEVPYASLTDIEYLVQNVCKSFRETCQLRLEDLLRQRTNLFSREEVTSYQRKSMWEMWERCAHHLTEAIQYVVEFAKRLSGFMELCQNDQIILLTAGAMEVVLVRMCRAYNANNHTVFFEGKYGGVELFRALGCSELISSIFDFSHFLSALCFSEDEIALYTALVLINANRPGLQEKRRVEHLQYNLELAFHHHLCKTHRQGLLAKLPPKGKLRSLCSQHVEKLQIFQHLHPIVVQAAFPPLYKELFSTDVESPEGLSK
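Compounds are pin-transferred onto Drosophila Schneider cells expressing a copper-inducible Gal4–ROR gamma transactivation domain fusion. After 1 hr, copper sulfate is added to 700 uM final; luciferase is read 20 hr later.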
uPA generation – cell surface uPA generation inhibition. cell surface uPA generation assay, qHTS. Potency, µM (series often up to 38.3 µM), inactives show at the highest dose activity change, negative = inhibition, most hits filed as inhibitors. hit rate 0.31% among 330,000. AID 540303; active = well fitted inhibition curve with a large enough effect; inconclusive = small, poorly fitted or top-dose-only effect; inactive = no such curve, though single readings can be large or run the other way; tested in mouse RAW 264.7 cells; note: potency is the fitted concentration of half-maximal effect; % is set by controls: 0 for no effect and ±100 for the full control effect; nearly all actives have a fitted effect of over 55% in size
* marks the source's active call; other numbers are inactive results; i = inactive; u = inconclusive; x = not tested or not shown; ! = a repeat was not active; [ ] = another dose, or the depositor's remark. Unless noted, calls come from the whole dose curve; as a rule, active = well fitted curve in the direction sought with a large enough effect; inconclusive = small, poorly fitted or top-dose-only effect, or another doubt; inactive = no such curve, though single readings can be large; an effect the other way counts as inactive or inconclusive.

SMILES	TRPV1 agonist	TRPV1 PAM	VP16 counter	RORg inh	uPA generation
COCCCNC(=S)NCCc1ccc(F)cc1	17	-9	u	10µM*	1%
Cc1ccc(C(=O)NNc2cc(N3CCCC3)nc(N3CCCC3)n2)cc1	x	x	u	5µM*	-3%
COc1cc(CCCN2C(=S)NC[C@@H]2c2ccccc2)cc(OC)c1OC	10	-17	u	10µM*	3%
COc1ccc(-c2n[nH]c3c2CN(C(=O)c2ccc(OC)c(OC)c2)CC3)cc1	0	3	5%	-18%	3.2µM*
C=CCc1ccccc1OCC(=O)N/N=C/c1ccc(OC(C)=O)cc1OC(C)=O	1	5	u	7.1µM*	-14%
CC1CCCC(NC(=O)CN(C)CC(=O)Nc2ccc(F)cc2)C1C (stereo unspecified)	26	-14	x	x	1%
O=C(N/N=C/c1cn(-c2ccccc2)nc1-c1cc2ccccc2o1)c1cccnc1	u	-2	1.4µM*	4µM*	1%
N#CCCn1c(=O)cnc2cnc(N3CCNCC3)nc21	x	x	-10%	-9%	x
CNC(=O)c1ccccc1S(=O)(=O)c1ccccc1C#N	1	20	-1%	4%	2%
COc1ccccc1-c1nnc(NC(=O)c2ccccc2F)o1	1	-1	2.8µM*	2µM*	-15%
Cc1cc(C)nc(N/N=C/c2ccccc2OCc2ccc(Cl)cc2)n1	30	-13	u	10µM*	2%
CCN(CC)CC(=O)Nc1sc(C)cc1C(=O)c1ccccc1	15	6	u	7.1µM*	-4%
CC(C)c1nnc(NC(=O)c2nc(S(=O)(=O)Cc3ccc(F)cc3)ncc2Cl)s1	2	14	u	11µM*	1%
CCOc1ccc(C(=O)C(CCC(CN(C)C)C(=O)c2ccc(OCC)cc2)CN(C)C)cc1 (stereo unspecified)	11	-12	-98%	10%[10 µM]	1.1µM*
CN(C)c1ncc2nc(-c3ccc(F)cc3)c(=O)n(C)c2n1	x	x	u	-16%	x
CCN1C(=O)[C@@H]2C(C(=O)c3cnccn3)=NN[C@@H]2C1=O	-2	-11	-3%	22%	8%
COc1cc(NC(=O)Cc2ccccc2)cc(OC)c1	-1	27	2%	6%	6%
CCCCCn1c(=O)c2ccccc2n2c(=S)[nH]nc12	-6	u	u	7.1µM*	-13%
CCC1=NN(C(=O)CCc2ccc3c(c2)OCO3)C(O)(C(F)(F)F)C1 (stereo unspecified)	0	10	3%	11µM*	3%
Cn1c2ccccc2c(=O)c2cc(C#Cc3cccc(N)c3)ccc21	-3	-4	x	x	u
COc1ccc(-c2nc3cnc(Oc4cccc(Cl)c4)nc3n(CCC#N)c2=O)cc1	x	x	-5%	-14%	x
CCCCCCCCCCOC(=O)C[N+](C)(C)C/C=C(/C)Cl	4	-7	22µM*	14%	u
Cc1cc2c(c(=O)n1-c1ccccc1)C1O[C@](c3ccsc3)(Cc3ccccc31)O2	i	i	u	-8%[10 µM]	x
COc1cc2c(cc1NC(=S)Nc1cccc3ccccc13)oc1ccccc12	-6	10	11µM*	10µM*	4%
CC(Sc1nc2ccccc2c(=O)n1CC1CCCO1)C(=O)Nc1ccc(S(N)(=O)=O)cc1 (stereo unspecified)	2	u	x	x	-6%
SMILES	TRPV1 agonist	TRPV1 PAM	VP16 counter	RORg inh	uPA generation
CC(C)(C)n1nnnc1C(c1ccc(C(F)(F)F)cc1)N(Cc1ccccc1)Cc1ccco1 (stereo unspecified)	20	7	4µM*	6.3µM*	-15%
Cn1c(=O)c([N+](=O)[O-])c(NCCCn2ccnc2)c2ccccc21	2	-5	-2%	4%	11%
CCN1C(=O)C(CC(=O)Nc2ccccc2Cl)N(NC(=O)c2cccc(F)c2)C1=S (stereo unspecified)	9	-2	u	11µM*	10%
O=c1oc2ccccc2cc1-c1nc(-c2ccccc2)no1	22	-13	8.9µM*	11µM*	-7%
CCC[C@H](CN[C@@H](CNC)[C@H](C)CC)NCCc1cc(C(F)(F)F)cc(C(F)(F)F)c1	12	10	u	u	u
CC[C@H](CO)Nc1nc(Nc2cccc(Cl)c2)c2ncn(C(C)C)c2n1	-4	12	3.2µM*	u	u
C[C@@H](C1=C(CCN(C)C)Cc2ccccc21)c1ccccn1	x	x	-15%	-15%	x
CC(C)CN(CC(C)C)C(=S)Nc1ccc(Cl)cc1	2	3	20µM*	4µM*	1%
COc1ccc(Cn2c(C)ccc2C)cc1	-7	9	14%	8%	-2%
Cc1cc(C)c2c(=O)[nH]c(SCC(=O)c3ccc(C(C)C)cc3)nc2n1	14	-6	15%	29%	-2%
O=C(NCC1CCCCC1)c1nnc(C(=O)NCC2CCCCC2)c2c1[nH]c1ccccc12	x	x	1%	9%	x
CC(C)C[C@@H](NC(=O)[C@@H](O)[C@H](N)Cc1ccccc1)C(=O)O	x	x	2%	1%	x
CCOC(=O)N1CCN(S(=O)(=O)c2ccc(C(=O)NNc3nc4cc(C)cc(C)c4s3)cc2)CC1	-4	11	5µM*	11µM*	u
O=C(CCc1ccccc1)NC(=S)Nc1ccccc1Br	1	-5	u	3.5µM*	-2%
Nc1ccc(-c2nc3c(ccc4ccccc43)[nH]2)cc1	u	-13	u	0.89µM*	u
Cc1ccc(/C=C2\SC(=S)N(CC(=O)Nc3cccnc3)C2=O)cc1	6	-3	-4%	9%	-2%
COC(=O)C[C@@H]1O[C@H]1[C@H](C)[C@@H](OC)C(C)C	x	x	3%[10 µM]	15%[10 µM]	x
COc1cc(/C=N/n2nnnc2N)ccc1OCC(N)=O	1	-4	-2%	4%[1.91 µM]	-11%
CC(C)(C)c1ccc(/C=C2\Oc3cc(O)ccc3C2=O)cc1	u	3	u	u	-3%
CCc1cccc(CC)c1NC(=S)NCc1ccc2c(c1)OCO2	0	-7	u	8.9µM*	-2%
Cc1ccccc1NC(=S)NN1CCN(C)CC1	-2	1	0%	-27%	-5%
COc1cc(NC(=S)NC(=O)C(C)C)ccc1NC(=O)c1cc2ccccc2o1	6	-4	-4%	-23%	-4%
COc1ccc2c(c1)C1OCCC1C(c1ccco1)N2 (stereo unspecified)	x	x	x	x	2.5µM*
c1ccc(CNc2ccc3ccccc3n2)nc1	10	-6	u	10µM*	-27%
CC(C)(C)OC(=O)N1CCCC1C(=O)NC1COC2CC(n3ccc(=O)[nH]c3=O)OC12 (stereo unspecified)	x	x	-3%	-3%	x
